Binding signal data for six sequences are collected here from PMC7862700, “An all-to-all approach to the identification of sequence-specific readers for epigenetic DNA modifications on cytosine”.

Holding throughout (assay): DAPPL (digital affinity profiling via proximity ligation, sequencing); 10 mM Tris-HCl pH 7.5, 50 mM NaCl, 1 mM DTT, 4% glycerol, room temperature, 30 min; GST-TFs on glutathione beads, 16-mer random dsDNA library, 0.1% formaldehyde crosslink after washing; high values mean tight binding
Holding throughout (details): protein: recombinant; tags: N-terminal GST; dsDNA, one strand shown

The target in one assay is T1, ERF (Homo sapiens, UniProt P50548 1-548).
T1 sequence: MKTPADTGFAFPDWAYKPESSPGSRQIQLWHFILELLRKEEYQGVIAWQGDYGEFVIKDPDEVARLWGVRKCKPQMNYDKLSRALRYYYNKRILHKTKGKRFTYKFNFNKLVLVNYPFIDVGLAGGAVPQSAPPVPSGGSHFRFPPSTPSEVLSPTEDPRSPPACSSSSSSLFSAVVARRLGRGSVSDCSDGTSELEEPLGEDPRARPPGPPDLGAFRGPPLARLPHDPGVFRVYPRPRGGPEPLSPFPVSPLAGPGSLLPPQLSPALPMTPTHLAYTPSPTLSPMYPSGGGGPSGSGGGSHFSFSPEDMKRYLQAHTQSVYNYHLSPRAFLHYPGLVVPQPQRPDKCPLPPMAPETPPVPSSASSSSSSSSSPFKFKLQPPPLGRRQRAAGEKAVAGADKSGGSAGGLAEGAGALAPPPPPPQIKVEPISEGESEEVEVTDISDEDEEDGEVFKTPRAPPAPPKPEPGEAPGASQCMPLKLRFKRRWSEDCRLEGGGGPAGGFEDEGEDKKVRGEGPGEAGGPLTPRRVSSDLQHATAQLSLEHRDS
The procedure, abridged: (§1)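 Beads coated with glutathione captured GST-fused human transcription factors that had been expressed in yeast, and the factors were then given DNA barcodes and pooled with a tag-only sample. The pools were incubated with 200 nmole of a random double-stranded 16-mer DNA library in Tris/NaCl/DTT/glycerol buffer for 30 min at room temperature, washed, crosslinked with 0.1% formaldehyde and proximity-ligated with BsaI/T4 ligase at 37 °C for 1 h. PCR amplification and Illumina NextSeq500 sequencing came last. Binding signal is each hexamer's read frequency for a factor divided by its frequency for the tag-only sample.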

The target in the next assay is T2, ETV3L (Homo sapiens, UniProt Q6ZN32 1-361).
T2 sequence: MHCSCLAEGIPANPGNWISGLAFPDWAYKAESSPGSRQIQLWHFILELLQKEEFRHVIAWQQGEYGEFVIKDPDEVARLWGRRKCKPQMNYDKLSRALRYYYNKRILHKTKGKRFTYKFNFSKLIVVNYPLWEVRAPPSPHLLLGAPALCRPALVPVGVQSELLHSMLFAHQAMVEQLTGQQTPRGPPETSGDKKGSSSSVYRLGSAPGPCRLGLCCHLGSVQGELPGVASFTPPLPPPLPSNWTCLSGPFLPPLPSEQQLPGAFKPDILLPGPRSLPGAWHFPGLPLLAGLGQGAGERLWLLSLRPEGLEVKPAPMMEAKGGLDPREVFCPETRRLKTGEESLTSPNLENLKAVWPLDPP
The procedure, abridged:
as §1

Another assay has as its target T3, ETS2 (Homo sapiens, UniProt P15036 1-469).
T3 sequence: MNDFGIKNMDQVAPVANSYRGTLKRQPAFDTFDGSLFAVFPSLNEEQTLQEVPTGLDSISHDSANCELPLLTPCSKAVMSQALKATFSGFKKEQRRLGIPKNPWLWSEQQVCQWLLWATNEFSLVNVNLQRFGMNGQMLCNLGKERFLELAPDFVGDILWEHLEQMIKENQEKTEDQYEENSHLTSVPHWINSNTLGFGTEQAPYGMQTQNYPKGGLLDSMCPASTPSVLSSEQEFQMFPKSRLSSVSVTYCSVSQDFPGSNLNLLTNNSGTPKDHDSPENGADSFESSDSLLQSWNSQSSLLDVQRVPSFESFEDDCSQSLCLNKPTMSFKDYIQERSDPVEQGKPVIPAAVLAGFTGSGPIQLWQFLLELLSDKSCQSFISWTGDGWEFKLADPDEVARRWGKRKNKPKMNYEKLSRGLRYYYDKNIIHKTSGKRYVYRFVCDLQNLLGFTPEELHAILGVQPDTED
An outline of the steps: as §1

Another assay has as its target T4, SPDEF (Homo sapiens, UniProt O95238 1-335).
T4 sequence: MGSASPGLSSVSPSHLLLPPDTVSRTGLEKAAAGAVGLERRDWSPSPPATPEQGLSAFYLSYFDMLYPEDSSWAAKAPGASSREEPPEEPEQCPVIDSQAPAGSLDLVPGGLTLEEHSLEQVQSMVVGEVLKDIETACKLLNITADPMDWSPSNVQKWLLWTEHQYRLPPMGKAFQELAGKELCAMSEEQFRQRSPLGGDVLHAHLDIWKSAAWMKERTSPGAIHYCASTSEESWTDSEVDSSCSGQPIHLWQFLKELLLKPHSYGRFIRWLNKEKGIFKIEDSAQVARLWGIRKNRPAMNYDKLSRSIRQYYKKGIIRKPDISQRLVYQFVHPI
The procedure, abridged: as §1

The next assay deals with T5, ETV7 (Homo sapiens, UniProt Q9Y603 1-341).
T5 sequence: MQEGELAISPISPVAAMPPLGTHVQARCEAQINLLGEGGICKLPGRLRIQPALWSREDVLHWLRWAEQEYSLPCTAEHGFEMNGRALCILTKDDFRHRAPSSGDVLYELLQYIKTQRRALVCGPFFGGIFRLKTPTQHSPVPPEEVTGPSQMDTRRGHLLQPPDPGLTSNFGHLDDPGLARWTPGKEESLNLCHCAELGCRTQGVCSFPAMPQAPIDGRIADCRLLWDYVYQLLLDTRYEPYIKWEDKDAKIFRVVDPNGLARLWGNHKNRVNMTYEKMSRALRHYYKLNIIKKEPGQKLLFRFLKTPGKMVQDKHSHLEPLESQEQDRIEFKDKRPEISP
An outline of the steps: as §1

A further assay concerns the target T6, ELF5 (Homo sapiens, UniProt Q9UKW6-2 1-255).
T6 sequence: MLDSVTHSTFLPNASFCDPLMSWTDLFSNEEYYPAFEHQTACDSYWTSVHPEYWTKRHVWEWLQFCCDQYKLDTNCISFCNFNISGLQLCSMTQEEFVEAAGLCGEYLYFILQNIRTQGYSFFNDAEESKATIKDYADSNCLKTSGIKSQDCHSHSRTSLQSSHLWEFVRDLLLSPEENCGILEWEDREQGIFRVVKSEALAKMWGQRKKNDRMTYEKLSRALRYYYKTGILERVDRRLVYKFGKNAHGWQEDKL
The procedure, abridged: as §1

The next assay has as its target T7, ETV3 (Homo sapiens, UniProt P41162-2 1-143).
T7 sequence: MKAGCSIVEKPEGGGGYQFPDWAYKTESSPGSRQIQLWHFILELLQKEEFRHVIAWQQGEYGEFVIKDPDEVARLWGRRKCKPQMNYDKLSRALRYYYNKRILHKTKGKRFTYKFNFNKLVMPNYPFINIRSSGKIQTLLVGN
An outline of the steps:
as §1

Another assay addresses ETV6 (Homo sapiens, UniProt P41212 1-452). The procedure, abridged:
as §1

Sequence of ETV6 (P41212 whole entry): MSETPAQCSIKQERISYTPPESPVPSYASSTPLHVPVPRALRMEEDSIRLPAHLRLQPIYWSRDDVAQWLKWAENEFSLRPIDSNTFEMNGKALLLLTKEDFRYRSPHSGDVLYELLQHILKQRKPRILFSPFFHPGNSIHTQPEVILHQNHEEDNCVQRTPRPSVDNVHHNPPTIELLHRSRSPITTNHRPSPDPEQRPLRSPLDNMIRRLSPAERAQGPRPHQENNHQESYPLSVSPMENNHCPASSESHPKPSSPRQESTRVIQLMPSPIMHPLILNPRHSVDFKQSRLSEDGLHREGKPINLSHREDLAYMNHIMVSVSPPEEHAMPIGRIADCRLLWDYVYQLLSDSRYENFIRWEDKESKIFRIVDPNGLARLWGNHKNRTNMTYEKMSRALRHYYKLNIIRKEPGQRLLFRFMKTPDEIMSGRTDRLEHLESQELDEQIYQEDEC

TTCAGG: the binding signal with ERF was 1.15 fold enrichment (6-mer frequency, TF over GST control); in the assay with ETV3L it was 1.1 fold enrichment (6-mer frequency, TF over GST control); with ETS2, 1.12 fold enrichment (6-mer frequency, TF over GST control); with SPDEF it was 1.25 fold enrichment (6-mer frequency, TF over GST control); in the assay with ETV7 it was 1.15 fold enrichment (6-mer frequency, TF over GST control); in the assay with ELF5 it was 1.15 fold enrichment (6-mer frequency, TF over GST control). Also, the binding signal with ETV3 is 1.1 fold enrichment (6-mer frequency, TF over GST control); in the assay with ETV6, 1.11 fold enrichment (6-mer frequency, TF over GST control).
In the case of GCGCTT, the binding signal in the assay with ERF is 1.42 fold enrichment (6-mer frequency, TF over GST control); in the assay with ETV3L it was 1.3 fold enrichment (6-mer frequency, TF over GST control); in the assay with ETS2, 1.37 fold enrichment (6-mer frequency, TF over GST control); with SPDEF, 1.2 fold enrichment (6-mer frequency, TF over GST control); with ETV7, 1.34 fold enrichment (6-mer frequency, TF over GST control); with ELF5, 1.31 fold enrichment (6-mer frequency, TF over GST control). For the same sequence, the binding signal with ETV3 is 1.42 fold enrichment (6-mer frequency, TF over GST control); with ETV6, 1.33 fold enrichment (6-mer frequency, TF over GST control).
For TCTTAA, the binding signal is 1.19 fold enrichment (6-mer frequency, TF over GST control) in the assay with ERF; 1.37 fold enrichment (6-mer frequency, TF over GST control) with ETV3L; 1.22 fold enrichment (6-mer frequency, TF over GST control) with ETS2; 1.28 fold enrichment (6-mer frequency, TF over GST control) with SPDEF; 1.27 fold enrichment (6-mer frequency, TF over GST control) with ETV7; 1.2 fold enrichment (6-mer frequency, TF over GST control) with ELF5. In addition, the binding signal in the assay with ETV3 was 1.23 fold enrichment (6-mer frequency, TF over GST control); with ETV6, 1.26 fold enrichment (6-mer frequency, TF over GST control).
Regarding CGATTG, the binding signal with ERF is 1.24 fold enrichment (6-mer frequency, TF over GST control); in the assay with ETV3L, 1.17 fold enrichment (6-mer frequency, TF over GST control); with ETS2 it was 1.15 fold enrichment (6-mer frequency, TF over GST control); with SPDEF, 1.22 fold enrichment (6-mer frequency, TF over GST control); with ETV7 it was 1.18 fold enrichment (6-mer frequency, TF over GST control); with ELF5, 1.11 fold enrichment (6-mer frequency, TF over GST control). Besides, the binding signal was 1.07 fold enrichment (6-mer frequency, TF over GST control) in the assay with ETV3 and 1.22 fold enrichment (6-mer frequency, TF over GST control) with ETV6.
Consider TTGGCA, for which the binding signal is 1.19 fold enrichment (6-mer frequency, TF over GST control) in the assay with ERF; 1.14 fold enrichment (6-mer frequency, TF over GST control) with ETV3L; 1.13 fold enrichment (6-mer frequency, TF over GST control) with ETS2; 1.12 fold enrichment (6-mer frequency, TF over GST control) with SPDEF; 1.09 fold enrichment (6-mer frequency, TF over GST control) with ETV7; 1.01 fold enrichment (6-mer frequency, TF over GST control) in the assay with ELF5. Further, the binding signal in the assay with ETV3 was 1.17 fold enrichment (6-mer frequency, TF over GST control); with ETV6, 1.19 fold enrichment (6-mer frequency, TF over GST control).
Regarding ATCTTG, the binding signal with ERF was 1.29 fold enrichment (6-mer frequency, TF over GST control); with ETV3L, 1.31 fold enrichment (6-mer frequency, TF over GST control); with ETS2 it was 1.33 fold enrichment (6-mer frequency, TF over GST control); in the assay with SPDEF, 1.27 fold enrichment (6-mer frequency, TF over GST control); in the assay with ETV7, 1.24 fold enrichment (6-mer frequency, TF over GST control); with ELF5 it was 1.23 fold enrichment (6-mer frequency, TF over GST control). For the same sequence, the binding signal was 1.37 fold enrichment (6-mer frequency, TF over GST control) with ETV3 and 1.18 fold enrichment (6-mer frequency, TF over GST control) with ETV6.
